Test results: PubChem BioAssay (Tox21)
Inconclusive results are not listed. Activity calls are given as the source filed them. Unless noted, calls follow the shape of the dose curve; as a rule, active = well fitted curve in the direction sought with a large enough effect in the repeat runs; inconclusive = weak or mixed curves; inactive = no such curve, though single readings can be large; an effect the other way counts as inactive or inconclusive.

Experiments:
[1] = qHTS assay to identify small molecule antagonists of the estrogen receptor alpha (ER-alpha) signaling pathway using the BG1 cell line in the presence of 0.1 nM 17-beta-estradiol - cell viability counter screen (AID 1259241); also: nearly all actives have a fitted effect of over 40% in size
Outline: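 In this screen, hormone-deprived VM7Luc4E2 cells were seeded at 4,000 per well, dosed with compound and 0.1 nM estradiol final, and incubated 22 hr at 37C and 5% CO2; fluorogenic live-cell protease signal reported viability.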

[2] = qHTS assay to identify small molecule antagonists of the androgen receptor (AR) signaling pathway using the MDA cell line in the presence of 0.5 nM R1881 - cell viability counter screen (AID 1259242); also: nearly all actives have a fitted effect of over 45% in size
Outline: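 Human breast carcinoma MDA-kb2 cells, cultured without CO2, receive compounds alongside 0.5 nM (final) R1881 agonist. After 16 hr at 37C, viability is taken as live-cell protease signal.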

[3] = target: Estrogen receptor (Homo sapiens) (UniProt P03372); assay: qHTS assay to identify small molecule antagonists of the estrogen receptor alpha (ER-alpha) signaling pathway using the BG1 cell line in the presence of 0.1 nM 17-beta-estradiol (AID 1259244); also: nearly all actives have a fitted effect of over 50% in size
Outline: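 Seeding of stripped-serum-adapted VM7Luc4E2 cells, 24 h attachment, compound transfer, then 0.1 nM final 17beta-estradiol; after 22 h incubation, ONE-Glo reagent and luminescence reading.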

[4] = qHTS assay to identify small molecule HDAC inhibitors (AID 1259364);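 also: wild-type HCT-116 cells with endogenous class I/II HDAC activity; top concentration of the series differs between compounds; nearly all actives have a fitted effect of over 45% in size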
Outline: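 After a 2 hr compound incubation (37C, 5% CO2), HCT-116 cells seeded at 1,500/well the day before received HDAC-Glo reagent; signal read as luminescence after 30 min at room temperature.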

[5] = qHTS assay to identify small molecule HDAC inhibitors - cell viability counter screen (AID 1259365); also: series mostly up to about 92 µM; nearly all actives have a fitted effect of over 50% in size
Outline: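 Measured quantity is CellTiter-Glo luminescence from wild-type HCT-116 cells after compound incubation of 2hr at 37C, 5% CO2; reagent developed 30min at room temperature.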

[6] = qHTS assay to identify small molecule agonists of the sonic hedgehog signaling (Shh) pathway - cell viability counter screen (AID 1259366); also: nearly all actives have a fitted effect of over 50% in size
Outline: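 In quantitative high-throughput format, 3T3 Gli1-Luc cells were exposed to compounds for 24hr and multiplexed for viability using CellTiter-Fluor, incubated 1hr at 37C before the fluorescence read.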

[7] = qHTS assay to identify small molecule antagonists of the sonic hedgehog signaling (Shh) pathway - cell viability counter screen (AID 1259367); also: nearly all actives have a fitted effect of over 55% in size
Outline: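 Fluorescence read-out (CellTiter-Fluor, 1 hr at 37C) taken after 23 hr compound treatment of 3T3 Gli1-Luc cells stimulated with conditioned medium. Cells were seeded at 2,000 per well and pre-incubated 4 hr.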

[8] = qHTS assay to identify small molecule agonists of the sonic hedgehog signaling (Shh) pathway (AID 1259368; calls by dose curve;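 also: NIH/3T3-derived 3T3Gli1-Luc cells carrying a stable Gli1-driven firefly luciferase reporter; series mostly up to about 92 µM; nearly all actives have a fitted effect of over 15% in size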)
Outline: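 Stable NIH/3T3 Gli1-Luc reporter clone; 24 hr cpd exposure after a 4 hr settling period; luminescence endpoint.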

[9] = qHTS assay to identify small molecule antagonists of the sonic hedgehog signaling (Shh) pathway (AID 1259369; calls by dose curve; also: nearly all actives have a fitted effect of over 45% in size)
Outline: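 Gli1 transcriptional reporter (firefly Luc) in NIH/3T3 background, conditioned-medium activated. 24hr exposure, luminescence endpoint.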

[10] = target: Estrogen receptor beta (Homo sapiens) (UniProt Q92731); assay: qHTS assay to identify small molecule agonists of the estrogen receptor beta (ER-beta) signaling pathway (AID 1259377; active = well fitted activation curve with a large enough effect in the signal ratio in the repeat runs, not every such curve was filed as active; the % refers to the signal ratio)
Outline: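 Reporter cells (HEK293T, ER-beta-UAS-bla) receive compounds or DMSO after a 6 hr pre-incubation. They then incubate 16 hr at 37C/5% CO2, and fluorescence from LiveBLAzer B/G substrate is measured after 2 hours at room temperature.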

[11] = target: Estrogen receptor beta (Homo sapiens) (UniProt Q92731); assay: qHTS assay to identify small molecule antagonists of the estrogen receptor beta (ER-beta) signaling pathway (AID 1259378; active = well fitted inhibition curve with a large enough effect in the signal ratio in the repeat runs, not every such curve was filed as active; the % refers to the signal ratio)
Outline: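 ER-beta-UAS-bla HEK293T cells in 2% charcoal-stripped FBS medium treated with compound plus 1nM final 17-beta-estradiol for 16 hr at 37C. Beta-lactamase reporter read by FRET substrate fluorescence after 2 hours at room temperature.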

[12] = qHTS assay to identify small molecule agonists of the androgen receptor (AR) signaling pathway in the presence of an antagonist - cell viability counter screen (AID 1259379);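 also: MDA-kb2 human breast cancer cells carrying an MMTV luciferase reporter; series mostly up to about 92 µM; nearly all actives have a fitted effect of over 25% in size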
Outline: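 Counter screen for cell viability run in parallel with the AR agonist-mode luciferase assay. MDA-kb2 cells were co-treated with nilutamide (3.0uM final) and compounds, then incubated 16 hr at 37C, and CellTiter-Fluor fluorescence was measured.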

[13] = qHTS assay to identify small molecule agonists of the estrogen receptor beta (ER-beta) signaling pathway - cell viability counter screen (AID 1259380); also: nearly all actives have a fitted effect of over 30% in size
Outline: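 In this qHTS counter screen, HEK293T cells carrying an ER-beta/UAS beta-lactamase reporter, grown in 2% charcoal-stripped FBS, received compound for 16 hr; ATP-based CellTiter-Glo luminescence was then read after 30 min at room temperature.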

[14] = qHTS assay to identify small molecule antagonists of the estrogen receptor beta (ER-beta) signaling pathway - cell viability counter screen (AID 1259382); also: series mostly up to about 92 µM; nearly all actives have a fitted effect of over 55% in size
Outline: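 HEK293T ER-beta-UAS-bla, 2% charcoal-stripped FBS; compounds + 1nM E2 16 hr 37C; CellTiter-Glo luminescence, 30 min RT.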

[15] = target: Estrogen receptor (Homo sapiens) (UniProt P03372); assay: qHTS assay to identify small molecule agonists of the estrogen receptor alpha (ER-alpha) signaling pathway in the presence of an antagonist (AID 1259383; calls by dose curve; also: top concentration of the series differs between compounds; nearly all actives have a fitted effect of over 15% in size)
Outline: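 ER-alpha agonism measured under antagonist challenge: 10.0nM ICI-182,780 (final) plus compound, 15 concentrations, 22hr, VM7Luc4E2 ERE-luciferase cells. Read by luminescence.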

[16] = qHTS assay to identify small molecule agonists or antagonists of the thyroid stimulating hormone receptor (TSHR) signaling pathway - wild type cell line counter screen (AID 1259384; calls by dose curve)
Outline: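 Wild-type Hek293 cells, 800/well, 18 h at 37C, then compound with Ro20-1724 for 30 min RT. cAMP by HTRF (cAMP-d2/anti-cAMP cryptate), 1 h RT, fluorescence read. 15 concentrations, triplicates.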

[17] = target: Thyrotropin receptor (Homo sapiens) (UniProt P16473); assay: qHTS assay to identify small molecule antagonists of the thyroid stimulating hormone receptor (TSHR) signaling pathway (AID 1259385; calls by dose curve; also: nearly all actives have a fitted effect of over 20% in size)
Outline: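 TSHR-HEK293 cells (800/well) plated 18 h, then compounds with Ro20-1724 and TSH at 1.5 ng/mL final, 30 min at room temperature. cAMP quantified by HTRF (cAMP-d2/anti-cAMP-cryptate, 1 h); 15 concentrations in triplicate.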

[18] = qHTS assay to identify small molecule phospholipidosis (PLD) inducers (AID 1259344; active = well fitted curve in the direction sought with a large enough effect; an effect the other way counts as inactive or inconclusive)
Outline: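 Read-out is LipidTOX Red fluorescence (ex 595/em 615) imaged in HepG2 cells after 24 h compound exposure at 37 C, with Hoechst nuclear counterstain (ex 352/em 461) allowing per-cell normalisation.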

Measured: Potency

Chain of Estrogen receptor (Homo sapiens) (P03372 whole entry, looked up): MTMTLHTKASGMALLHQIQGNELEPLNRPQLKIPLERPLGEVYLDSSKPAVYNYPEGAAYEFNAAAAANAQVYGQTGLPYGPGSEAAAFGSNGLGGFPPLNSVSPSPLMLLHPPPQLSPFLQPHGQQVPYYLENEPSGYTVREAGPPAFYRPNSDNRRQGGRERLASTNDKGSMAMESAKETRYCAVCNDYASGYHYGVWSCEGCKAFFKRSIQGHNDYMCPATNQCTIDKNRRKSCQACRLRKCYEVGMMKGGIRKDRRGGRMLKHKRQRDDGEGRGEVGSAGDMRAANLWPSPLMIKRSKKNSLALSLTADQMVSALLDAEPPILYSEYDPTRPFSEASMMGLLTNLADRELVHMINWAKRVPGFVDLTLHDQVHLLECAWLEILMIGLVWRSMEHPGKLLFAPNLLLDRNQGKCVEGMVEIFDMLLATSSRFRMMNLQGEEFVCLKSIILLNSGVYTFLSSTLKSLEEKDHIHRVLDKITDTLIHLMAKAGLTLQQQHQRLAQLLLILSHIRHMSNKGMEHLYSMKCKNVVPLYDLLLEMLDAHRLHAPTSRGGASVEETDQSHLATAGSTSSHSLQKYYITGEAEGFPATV
Chain of Estrogen receptor beta (Homo sapiens) (Q92731 whole entry, looked up): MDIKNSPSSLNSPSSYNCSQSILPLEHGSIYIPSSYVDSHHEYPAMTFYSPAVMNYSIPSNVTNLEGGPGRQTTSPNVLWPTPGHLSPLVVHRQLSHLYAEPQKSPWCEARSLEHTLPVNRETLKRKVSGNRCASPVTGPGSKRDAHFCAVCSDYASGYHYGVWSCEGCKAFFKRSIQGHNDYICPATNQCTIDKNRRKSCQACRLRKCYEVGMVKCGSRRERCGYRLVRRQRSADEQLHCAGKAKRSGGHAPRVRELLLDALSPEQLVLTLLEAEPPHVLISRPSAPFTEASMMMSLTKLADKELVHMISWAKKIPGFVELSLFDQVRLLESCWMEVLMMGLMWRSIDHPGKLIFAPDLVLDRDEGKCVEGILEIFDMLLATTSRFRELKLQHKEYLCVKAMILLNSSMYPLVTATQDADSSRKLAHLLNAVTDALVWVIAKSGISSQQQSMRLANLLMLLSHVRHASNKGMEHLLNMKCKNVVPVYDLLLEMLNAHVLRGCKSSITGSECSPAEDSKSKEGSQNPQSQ
Chain of Thyrotropin receptor (Homo sapiens) (P16473 whole entry, looked up): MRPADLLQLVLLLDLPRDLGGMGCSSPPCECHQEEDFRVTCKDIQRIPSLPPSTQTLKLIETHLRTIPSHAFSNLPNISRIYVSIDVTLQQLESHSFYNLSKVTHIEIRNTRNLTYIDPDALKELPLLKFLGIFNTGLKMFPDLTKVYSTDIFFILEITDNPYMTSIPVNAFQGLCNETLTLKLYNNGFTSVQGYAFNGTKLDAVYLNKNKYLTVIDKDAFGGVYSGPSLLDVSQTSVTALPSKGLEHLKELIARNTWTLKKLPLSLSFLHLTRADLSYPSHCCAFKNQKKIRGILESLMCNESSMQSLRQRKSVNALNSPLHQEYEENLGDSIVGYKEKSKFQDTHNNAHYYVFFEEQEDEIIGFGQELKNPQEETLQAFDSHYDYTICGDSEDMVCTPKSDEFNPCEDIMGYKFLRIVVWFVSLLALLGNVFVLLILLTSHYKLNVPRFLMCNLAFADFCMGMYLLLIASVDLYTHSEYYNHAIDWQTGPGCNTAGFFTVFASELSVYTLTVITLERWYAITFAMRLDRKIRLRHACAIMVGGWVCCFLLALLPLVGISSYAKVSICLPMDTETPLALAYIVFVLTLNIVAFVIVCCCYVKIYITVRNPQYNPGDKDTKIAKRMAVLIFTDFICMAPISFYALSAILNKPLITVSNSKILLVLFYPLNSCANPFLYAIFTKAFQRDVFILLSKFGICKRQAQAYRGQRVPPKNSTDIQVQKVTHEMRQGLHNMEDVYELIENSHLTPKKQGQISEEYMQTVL

CC(N)C(=O)OC(C)(C)Cc1ccc(Cl)cc1 (configuration not stated)
inactive: [1] | [2] | [3] | [4] | [5] | [6] | [7] | [8] | [9] | [10] | [11] | [12] | [13] | [14] | [15] | [16] | [17]

COC(=O)[C@@H]1[C@H]2C[C@H]3c4[nH]c5ccccc5c4CCN3C[C@@H]2CC[C@@H]1O
inactive: [1] | [2] | [3] | [18] | [4] | [5] | [6] | [7] | [8] | [9] | [10] | [12] | [13] | [15] | [16]

COC(=O)c1ccccc1C(=O)c1ccc(OCCN2CCCCC2)cc1
inactive: [1] | [2] | [3] | [18] | [4] | [5] | [6] | [7] | [8] | [9] | [10] | [11] | [12] | [14] | [15] | [16] | [17]

CO[C@@H]1[C@@H](OC(N)=O)[C@@H](O)[C@H](Oc2ccc3c(O)c(NC(=O)c4ccc(O)c(CC=C(C)C)c4)c(=O)oc3c2C)OC1(C)C
inactive: [1] | [2] | [3] | [18] | [4] | [5] | [6] | [7] | [8] | [9] | [12] | [13] | [15] | [16] | [17]

CC1(C)S[C@@H]2[C@H](N=CN3CCCCCC3)C(=O)N2[C@H]1C(=O)O
inactive: [1] | [2] | [3] | [18] | [4] | [5] | [6] | [7] | [8] | [9] | [10] | [11] | [13] | [14] | [15] | [16] | [17]

CN(CCOc1ccc(NS(C)(=O)=O)cc1)CCc1ccc(NS(C)(=O)=O)cc1
inactive: [1] | [2] | [3] | [18] | [4] | [5] | [6] | [7] | [8] | [9] | [12] | [13] | [14] | [15] | [16] | [17]
